# Shown are actives, neighbours in structure and some others; about 4.2% of the full set was active somewhere.
# GDH-TPI inh = inhibits GDH-TPI coupling enzymes, artifact for Mtb FBA screen. AID 588335. GDH-TPI coupled enzyme counterscreen, NADH absorbance. actives 1.2% (n = 360,000). inhibition, % at 4.8 µM; in the data active = inhibition above about 30%;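 note: 0% = DMSO wells and 100% = wells lacking the enzyme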
# BJeLR lethal = kills HRASV12-expressing BJeLR cells; actives 0.17% (n = 300,000); inhibition, % (no concentration beside the values); BJeLR (HRASV12) viability, CellTiter-Glo ATP luminescence, 48 h; in the data active = inhibition above about 50%
# PrPC TRFRET = cell surface PrPC inhibition, primary TR-FRET screen. inhibition, % at 13.8 µM. TR-FRET read-out. P04156. actives 0.43% (n = 370,000); in the data active = inhibition above about 24%; note: 0% = median of the test wells and 100% = reference compound wells
# Mtb FBA inh = inhibits M. tuberculosis FBA enzyme; P9WQA3; purified M. tuberculosis FBA, fluorescence read-out; inhibition, % at 1 µM; actives 2.3% (n = 360,000); AID 588726; in the data active = inhibition above about 27%;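 note: 0% = vehicle and 100% = reference inhibitor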
# Target sequence (P9WQA3 whole entry, looked up): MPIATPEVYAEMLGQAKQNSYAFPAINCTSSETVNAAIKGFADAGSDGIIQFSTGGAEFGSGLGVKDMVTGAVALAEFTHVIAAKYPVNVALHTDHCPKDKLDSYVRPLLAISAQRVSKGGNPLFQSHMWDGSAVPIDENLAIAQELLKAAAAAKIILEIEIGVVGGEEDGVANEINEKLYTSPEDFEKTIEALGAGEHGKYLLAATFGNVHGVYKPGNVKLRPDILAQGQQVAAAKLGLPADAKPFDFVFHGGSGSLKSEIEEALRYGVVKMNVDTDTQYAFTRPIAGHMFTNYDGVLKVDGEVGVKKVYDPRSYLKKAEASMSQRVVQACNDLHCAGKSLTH
# RecA splice inh = Mtb RecA intein splicing inhibition; P9WHJ3; cell-free RecA intein splicing, fluorescence; inhibition, % (concentration not given with the values); actives 0.75% (n = 290,000); in the data active = inhibition above about 30%;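 note: 0% = vehicle wells and 100% = reference inhibitor control wells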
# * marks the source's active call; other numbers are inactive results; / = no result given; + = active, no number.
SMILES,GDH-TPI inh,BJeLR lethal,PrPC TRFRET,Mtb FBA inh,RecA splice inh
C=CC(=O)NC1CCCCN(CC)C1=O (centres undefined),/,/,2,/,/
CCOC(=O)c1c2c(n(C)c1COC)C(=O)C(=O)c1ccc(Br)cc1-2,/,69*,/,/,11
O=c1c2ccccc2n(Cc2ccno2)n1[C@@H](Cc1ccccc1)Cn1cc(-c2ccc(-c3ccccc3)cc2)nn1,/,/,12,/,/
COc1ccc(-c2cc(CNC(=O)CCl)on2)cc1,10,-3,2,3,37*
C=CCN=C1NC(CCc2ccccc2)C(C(=O)OC)=C(C)N1Cc1cccc(C(F)(F)F)c1 (centres undefined),/,/,-14,/,/
CN(C)c1ccc(C(=O)N/N=C/c2ccccn2)cc1,35*,6,-1,1,0
CN1C(=C2C(=O)OC(C)(C)OC2=O)Sc2ccccc21,46*,-3,-1,-3,0
O=C(N/N=C/C=C\c1ccco1)c1ccccn1,35*,12,-5,-3,1
COC(=O)c1cc(-c2cccc(C#N)c2)c(=O)n2c1CCC2,/,/,-7,/,/
N#Cc1c(C(F)(F)F)cc(=O)[nH]c1SCC(=O)O,13,1,8,6,-2
CCOC(=O)/C(C#N)=C1/C=CN(c2ccccc2)C=N1,38*,2,-16,0,1
CN(C)c1ccc(C=Cc2nccc3ccccc23)cc1,/,/,12,-3,/
COc1ccc(/C=C/C(=O)c2c(O)ccc3c(C)cc(=O)oc23)cc1,38*,1,-3,-2,2
S=C(NCCc1ccccc1)N/N=C/c1cccs1,21,-2,-5,1,-3
CCOC(=O)Cc1nc(N2CCCN(C(C)=O)CC2)c2c(C)c(C(=O)OCC)sc2n1,/,/,-10,/,/
C=CC[C@H]1c2ccccc2[C@H]2N3N=Cc4ccccc4[C@H]3[C@H](CCc3ccccc3)C(=O)N2N1C(=O)c1ccccc1,/,/,8,/,/
Cc1ccc(N2C(=O)C3CCCN3C2=S)cc1Cl (centres undefined),-3,-8,6,152*,-1
Cc1ccc(S(=O)(=O)c2c(N)n(CCCN(C)C)c3nc4ccccc4nc23)cc1,42*,4,-2,128*,-40
O=c1oc2ccccc2cc1-c1nc2c(s1)CCCC2,13,23,-6,139*,-46
Cc1ccc(/C=N/NC(=O)c2nnn(-c3nonc3N)c2-c2ccccc2)o1,44*,4,-1,-4,-1
CCCCN(C)Cc1c(O)ccc2c(=O)c(-c3ccccc3OC)coc12,41*,-8,5,163*,-2
CSc1ccc(/C=C(\NC(=O)c2ccco2)C(=O)N2CCCCC2)cc1,37*,-1,2,-3,1
COc1ccc2nc(-c3ccccc3)[nH]c2c1,6,7,-4,150*,-2
O=[N+]([O-])c1ccc2nc(COCc3nc4ccccc4[nH]3)[nH]c2c1,/,/,-5,/,/
CN(C)C(=O)c1cccc(-c2cnc3cccnn23)c1,11,/,-6,132*,/
SMILES,GDH-TPI inh,BJeLR lethal,PrPC TRFRET,Mtb FBA inh,RecA splice inh
Fc1cccc(F)c1/C=N/Nc1ccccn1,14,5,-1,0,/
Cc1cccc(C)c1Nc1c(-c2ccc(N3CCOCC3)cc2)nc2cnccn12,16,2,-4,2,-51
CC1(C)CC(=O)C=C(Nc2ccccc2NC(=O)c2cccc(F)c2F)C1,/,/,-3,/,/
N#Cc1nc(-c2cccs2)oc1NCC1CCCO1 (centres undefined),19,-2,-5,+,-3
CCOC(=O)c1csc(NC(=O)C2CCCN(S(=O)(=O)c3cc(OC)ccc3OC)C2)n1 (centres undefined),/,/,7,/,/
Oc1ccc(Oc2ccccc2F)c2cccnc12,/,/,3,/,/
CCSc1nnc(NC(=O)c2ccc(C)o2)s1,32*,7,-8,0,2
O=C(OCC#CCSc1nnc(-c2cccc3ccccc23)o1)c1ccccc1F,/,/,6,/,/
COC(=O)[C@]12C[C@H](CC(=O)NCCC(C)C)C(=O)N(Cc3ccc(Cl)cc3Cl)C1=C[C@H](COCc1ccccc1)O[C@@H]2C,/,/,1,/,/
COc1ccc(C2/C(=C(/O)c3ccc(C)cc3)C(=O)C(=O)N2C)cc1 (centres undefined),32*,0,-1,-1,1

# From PubChem
